Shiga inhibitor: A qHTS for Small Molecule Inhibitors of Shiga Toxin; inhibition, % at 38.7 µM; AID 2315, 2010; Vero cells, Shiga toxin protein synthesis inhibition reporter; hit rate 9.2% among 290,000; in the data active means inhibition mostly above about 28%, no sharp cut-off; inactive means mostly below about 43%; further: 0% is about no effect
LmPK inh: qHTS Assay for Inhibitors of Leishmania Mexicana Pyruvate Kinase (LmPK) | Q27686 | purified LmPK, Kinase-Glo ATP luminescence, 1 h | Potency, µM (highest dose often 57.5 µM), for inactives: at the highest dose activity change, negative = inhibition, usual class: inhibitors | hit rate 0.37% among 290,000; further: potency means the concentration at half of the fitted maximal effect; on the % scale 0 is the no-effect control and ±100 the full control effect
Target sequence (Q27686 whole entry, looked up): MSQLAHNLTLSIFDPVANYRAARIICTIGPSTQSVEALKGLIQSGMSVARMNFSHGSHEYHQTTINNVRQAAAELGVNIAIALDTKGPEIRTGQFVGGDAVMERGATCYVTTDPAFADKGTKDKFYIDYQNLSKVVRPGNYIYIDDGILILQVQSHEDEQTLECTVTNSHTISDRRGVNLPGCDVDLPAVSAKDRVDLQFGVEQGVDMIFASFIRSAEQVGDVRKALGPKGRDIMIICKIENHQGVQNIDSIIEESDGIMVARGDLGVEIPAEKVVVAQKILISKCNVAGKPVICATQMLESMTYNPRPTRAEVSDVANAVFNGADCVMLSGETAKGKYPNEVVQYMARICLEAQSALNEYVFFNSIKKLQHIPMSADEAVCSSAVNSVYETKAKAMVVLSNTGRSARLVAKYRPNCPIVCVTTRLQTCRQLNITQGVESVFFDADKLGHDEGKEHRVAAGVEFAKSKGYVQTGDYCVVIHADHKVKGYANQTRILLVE
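Purified LmPK (0.1 nM) converted ADP (0.1 mM) to ATP with PEP (0.5 mM) in imidazole buffer pH 7.2 with KCl and MgCl2, 1 h at room temperature. ATP was read by Kinase-Glo luminescence; data normalized to uninhibited and no-enzyme controls.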
Tb PYK inh: qHTS of Trypanosoma Brucei Inhibitors | TbPYK enzyme, Kinase-Glo Plus ATP luminescence, 45 min | Potency, µM (doses to about 76.8 µM), without a hit: at the highest dose activity, negative = inhibition, actives largely listed as inhibitors | hit rate 0.12% among 410,000 | AID 624173, 2012; further: potency means the concentration at half of the fitted maximal effect; on the % scale 0 is the no-effect control and ±100 the full control effect; nearly all actives have a fitted effect of over 50% in size
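ADP (130 uM final) triggers the TbPYK reaction after compound addition; incubation is 45 min at room temperature. Kinase-Glo Plus is then added and luminescence imaged. Normalized data are fitted to concentration-effect curves.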
FBPA Giardia inh: qHTS Assay for Inhibitors of Fructose-1,6-bisphosphate Aldolase from Giardia Lamblia. purified Giardia FBPA. Potency, µM (top dose mostly 59.6 µM), without a hit: at the highest dose activity, negative = inhibition, usual class: inhibitors. hit rate 0.71% among 290,000. AID 2451, 2010; further: potency means the concentration at half of the fitted maximal effect; on the % scale 0 is the no-effect control and ±100 the full control effect; nearly all actives have a fitted effect of over 55% in size
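Giardia FBPA (40 nM reagent) was preincubated 10 min at RT with compound (up to 57.5 uM final), then substrate plus GAPDH/TPI/NAD/arsenate coupling system with diaphorase/resazurin was added; resorufin fluorescence (525/598 nm) was read after 20 min.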
CHX counter: Cycloheximide Counterscreen for Small Molecule Inhibitors of Shiga Toxin; cell reporter, cycloheximide protein synthesis inhibition counterscreen; hit rate 12% among 300,000; max response, %; in the data active means max response mostly above about 13%, no sharp cut-off; inactive means mostly below about 14%; further: read at 38.3 µM for the half of the compounds with a filed dose; 0% is about no effect
RE007 growth inh: qHTS Assay for Inhibitors of the HIV-1 protein Vpr; Potency, µM (top dose mostly 92.2 µM), for the others: at the highest dose activity change, negative = less growth, actives largely listed as inhibitors; S. pombe RE007 Vpr strain, BacTiter-Glo ATP luminescence, 24 h; AID 651644, 2012; hit rate 0.21% among 360,000; active means well fitted falling curve with a large enough effect; inconclusive means small, poorly fitted or top-dose-only effect; inactive means no such curve, though single readings can be large or run the other way; further: potency means the concentration at half of the fitted maximal effect; on the % scale 0 is the no-effect control and ±100 the full control effect; nearly all actives have a fitted effect of over 50% in size
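Fission yeast strain RE007, carrying one chromosomally integrated HIV-1 vpr copy, was seeded at OD 0.01 in PMG+AL medium with 23 nL pinned compound. After 24 h at 30 °C and 99% humidity, viability was read by BacTiter-Glo luminescence.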
* = called active by the depositor; ? = inconclusive; · = no result shown; [ ] = remark or other dose. This excerpt belongs to a sample that is enriched for hits. Unless noted, the call rests on the fitted dose curve; in most records, active means well fitted curve in the direction sought with a large enough effect; inconclusive means small, poorly fitted or top-dose-only effect, or another doubt; inactive means no such curve, though single readings can be large; an effect the other way counts as inactive or inconclusive.

SMILES | Shiga inhibitor | LmPK inh | Tb PYK inh | FBPA Giardia inh | CHX counter | RE007 growth inh
COc1ccc(-c2ccccc2C2C3C=CCCC3(C)C(=O)N2Cc2ccccc2)cc1 (centres undefined) | -2.3 | · | · | -4.4% | 1.7 | ·
Cc1ccc(S(=O)(=O)NNC(=O)Nc2ccccc2F)c(C)c1 | 15.8 | -0.3% | 4.0% | · | 5.1 | 2.5%
Cc1cc(OCC(=O)NCC2(N3CCN(C)CC3)CCCCC2)cc(C)c1Cl | · | · | 0.0% | · | · | ·
Cc1cccc(C)c1NC(=O)Cn1cc(C(=O)C2CC2)c2ccccc21 | · | · | 2.3% | · | · | ·
Cc1cc(C)c2oc(C(=O)Nc3sc4c(c3C(=O)NCc3ccco3)CCCC4)cc(=O)c2c1 | · | · | -0.4% | · | · | ·
COc1cccc(CNC(=O)c2cccc(NC(=O)C3=C(C)OCCS3)c2)c1 | 3.8 | 1.3% | 3.2% | 6.8% | 8.6 | -5.9%
COc1ccc(OC)c(Nc2nc(N)nc(CSc3nnc(N)s3)n2)c1 | -2.3 | 4.3% | -3.5% | 3.0% | -1.6 | 11.4%
CCCCn1c(=O)c2oc3ccccc3c2n(Cc2ccccc2C)c1=O | · | · | 2.7% | · | · | ·
CCOC(=O)C(C)NC(=O)c1c2c(nc3ccccc13)C(=O)N(C1CCCCC1)C2 (centres undefined) | · | · | -1.4% | · | · | ·
COCCN1Cc2cc(=O)n3c([nH]c4ccccc43)c2C1=N | 38.7 | 4.6%[11.5 µM] | -0.1% | -17.8% | 21.5* | -17.0%
O=C(Nc1ccc2oc(-c3ccccc3)nc2c1)c1cccs1 | 66.7* | 1.6% | -7.9% | -13.8% | 55.1* | -10.9%
Oc1ccc(N2CCN(Cc3ccc(OCCCN4CCCCC4)cc3)CC2)cc1 | -3.0 | 4.5% | ? | ? | -2.2 | 3.4%
O=C(NC(=S)Nc1ccccc1F)C1CCCCC1 | 61.0 | -7.5% | · | · | 57.0* | ·
Cc1cccc(OCC(=O)Nc2cccc(-c3nc4ccccc4s3)c2)c1 | · | · | 0.9% | · | · | ·
CSc1nnc(-c2ccc(F)cc2)o1 | 14.1 | -4.3% | -9.7% | 0.6% | 15.1 | -10.1%
O=C(CSc1nc2ccccc2o1)Nc1ccc(N2CCOCC2)c(Cl)c1 | 81.3* | 4.4% | 1.4% | -11.7% | 53.1* | 23.8%
O=c1c(-c2ccc(O)cc2)coc2cc(O[C@@H]3O[C@H](CO)[C@@H](O)[C@H](O)[C@H]3O)cc(O)c12 | 60.7* | · | · | -3.2% | 26.9* | ·
NC(=O)c1csc(CCNC(=O)c2ccccc2)n1 | · | · | -6.3% | · | · | -21.1%
COc1cc(O)oc1C=Nc1ccc(Cl)cc1 | 19.5 | -2.6% | -1.6% | 0.0% | 14.9 | -4.1%
COc1ccc(CNC(=O)C2CSCCS2)cc1 (centres undefined) | 30.5 | -8.6% | 0.8% | 1.9% | 24.2* | -0.7%
CC(C)CCNC(=O)c1ccc(OC2CCN(S(=O)(=O)N(C)C)CC2)cc1 | 42.9 | 1.5% | 2.7% | 0.1% | 39.8* | -1.2%
O=C(O)c1ccc(-c2nc(-c3ccccc3)cs2)cc1 | 41.4* | -6.8% | -11.3% | 28.1% | 37.4* | -27.4%
COc1ccccc1N1CCN(/N=C/C=C\c2ccccc2[N+](=O)[O-])CC1 | 45.2* | 3.7% | 7.6% | -20.9% | 42.5* | 3.5%
Cc1ccc(N2C(=O)C(Cl)=C(N3CCCCCC3)C2=O)cc1 | 44.1 | 0.2% | 0.7% | -0.7% | 26.8* | -13.7%
O=[N+]([O-])c1ccc(NC(=S)N/C(=N/CS(=O)(=O)c2ccccc2)c2ccccc2)cc1 | 55.8* | 0.3% | -4.5% | 1.2% | 27.9* | -8.7%
SMILES | Shiga inhibitor | LmPK inh | Tb PYK inh | FBPA Giardia inh | CHX counter | RE007 growth inh
COc1ccc2c(CNC3CCC(C)CC3)c(C(=O)O)n(Cc3ccccc3)c2c1 (centres undefined) | · | · | 1.8% | · | · | ·
Cc1ccc(C)c(N2CCN(C(=O)c3cc4c(=O)n(Cc5ccco5)ccc4nc3C)CC2)c1 | · | · | -4.7% | · | · | ·
Cc1cccc(CC(=O)NC2CCCCCC2)c1 | 75.9 | 0.3% | -2.8% | 4.8% | 14.1* | 6.7%
CCc1oc2ccccc2c1C(=O)c1cc(I)c(O)c(I)c1 | · | · | -15.5% | · | · | ·
COc1ccc(-c2nnc(-c3ccc(C)cc3)o2)cc1 | 82.2* | -2.1% | 1.0% | 2.5% | 19.4* | -9.8%
COc1ccc(O)c(/C=N/N2CCCCC2)c1 | 83.0* | ? | -9.3% | -4.8% | 53.7* | -24.2%
CCN1C[C@@]2(COC)CCC(OC)[C@]34C5C[C@]6(O)[C@@H](OC)C[C@](OC(C)=O)(C([C@H](OC)C23)[C@H]14)C5[C@H]6OC(=O)c1ccc(OC)cc1 (some centres undefined) | 23.2* | · | · | 1.5% | 21.3* | ·
CN(CCN1CCc2ccccc2C1)Cc1nc(-c2ccc3c(c2)OCO3)no1 | -8.3 | 0.5% | 0.6% | -12.8% | -1.4 | -19.5%
C/C(Cn1nnc([N+](=O)[O-])n1)=N\NC(=O)c1ccccc1O | 51.7* | 4.0% | -6.8% | 17.7µM* | 32.4* | -13.4%

Screening data from PubChem.
